Only some compounds are listed: those with a hit (about 22% of all), similar ones and a draw of the others.
Pf growth 96h – Primary qHTS for delayed death inhibitors of the malarial parasite plastid, 96 hour incubation | P. falciparum luciferase reporter growth, 96 h | Potency, µM (top dose mostly 28.7 µM), hits mostly inhibitors | 6.9% of 320,000 active | AID 504834, 2011
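Delayed-death screen, second-generation endpoint: infected erythrocytes, 2% hematocrit, 0.05% parasitemia final; 96 hours at 37 C, 5% CO2; luciferase detection reagent; luminescence decrease equals reduced growth.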
Shiga toxin inh – A qHTS for Small Molecule Inhibitors of Shiga Toxin | AID 2315, 2010 | Vero cells, Shiga toxin protein synthesis inhibition reporter | inhibition, % at 38.7 µM | 9.2% of 290,000 active; in the data active = inhibition mostly above about 28%, no sharp cut-off; inactive = mostly below about 43%
LmPK inhibitor – qHTS Assay for Inhibitors of Leishmania Mexicana Pyruvate Kinase (LmPK) | purified LmPK, Kinase-Glo ATP luminescence, 1 h | 0.37% of 290,000 active | Potency, µM (top dose mostly 57.5 µM), actives largely listed as inhibitors | Q27686 | AID 1721, 2009
Target sequence (Q27686 whole entry, looked up): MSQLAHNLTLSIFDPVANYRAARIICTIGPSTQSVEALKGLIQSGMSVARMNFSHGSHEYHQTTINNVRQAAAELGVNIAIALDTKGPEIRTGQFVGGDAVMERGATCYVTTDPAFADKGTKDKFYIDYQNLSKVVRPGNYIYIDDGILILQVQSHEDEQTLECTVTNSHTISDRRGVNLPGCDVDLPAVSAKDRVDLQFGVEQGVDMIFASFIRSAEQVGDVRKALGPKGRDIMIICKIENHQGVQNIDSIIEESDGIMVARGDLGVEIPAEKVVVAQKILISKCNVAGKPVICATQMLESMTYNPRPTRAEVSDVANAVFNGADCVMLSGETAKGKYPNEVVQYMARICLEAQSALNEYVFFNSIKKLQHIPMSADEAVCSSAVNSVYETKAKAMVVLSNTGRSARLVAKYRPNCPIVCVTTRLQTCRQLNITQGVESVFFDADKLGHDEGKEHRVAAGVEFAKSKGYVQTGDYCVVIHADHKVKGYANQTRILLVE
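Purified LmPK (0.1 nM) converted ADP (0.1 mM) to ATP with PEP (0.5 mM) in imidazole buffer pH 7.2 with KCl and MgCl2, 1 h at room temperature. ATP was read by Kinase-Glo luminescence; data normalized to uninhibited and no-enzyme controls.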
Pf growth 48h – Primary qHTS for delayed death inhibitors of the malarial parasite plastid, 48 hour incubation | Potency, µM (highest dose often 28.7 µM), actives largely listed as inhibitors | P. falciparum luciferase growth in erythrocytes, 48 h | 5.9% of 310,000 active
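First compound was added to culture medium, then infected red cells at 0.1% parasitemia and 2% hematocrit (final). After incubation at 37 C under 5% CO2, luciferase detection reagent was dispensed and light output recorded.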
CHX counter – Cycloheximide Counterscreen for Small Molecule Inhibitors of Shiga Toxin. cell reporter, cycloheximide protein synthesis inhibition counterscreen. max response, %. 12% of 300,000 active. AID 2314, 2010; in the data active = max response mostly above about 13%, no sharp cut-off; inactive = mostly below about 14%; note: read at 38.3 µM for the half of the compounds with a filed dose
A number is an active result; [ ] = another dose, or the depositor's remark. Unless noted, calls come from the whole dose curve; as a rule, active = well fitted inhibition curve with a large enough effect; inconclusive = small, poorly fitted or top-dose-only effect, or another doubt; inactive = no such curve, though single readings can be large or run the other way.

What do the screens show for `O=C1c2ccccc2-c2ccc(C(=O)N3CCCCC3)cc21`?
Pf growth 96h: inactive; Shiga toxin inh: inactive; LmPK inhibitor: inactive; Pf growth 48h: inactive; CHX counter: 31

Results for CN1CCN(CCCC(=O)c2ccc(F)cc2)CC1 ?
Pf growth 96h: inconclusive; Shiga toxin inh: inactive; LmPK inhibitor: inactive; Pf growth 48h: inactive; CHX counter: inactive

What do the screens show for `O=C(CN(Cc1ccccc1)S(=O)(=O)c1ccc2c(c1)OCCO2)Nc1ccc2c(c1)OCCO2`?
Pf growth 96h: inactive; Shiga toxin inh: 36; LmPK inhibitor: inactive; Pf growth 48h: inconclusive; CHX counter: 28

How did Cc1ccc(CNC(=O)CNS(=O)(=O)c2ccc3nc(C)sc3c2)cc1 do in these assays?
Pf growth 96h: inconclusive; Shiga toxin inh: inactive; LmPK inhibitor: inactive; Pf growth 48h: inactive; CHX counter: inactive

How did CCN(c1ccc2c(c1)OCO2)S(=O)(=O)c1cc(Br)cc2c1N(C(C)=O)CC2 do in these assays?
Pf growth 96h: 9.3µM; Shiga toxin inh: inactive; LmPK inhibitor: inactive; Pf growth 48h: inconclusive; CHX counter: inactive

What do the screens show for `CC(=O)c1cccc(NC(=O)c2ccc(C(=O)Nc3cccc(C(C)=O)c3)nc2)c1`?
Pf growth 96h: inconclusive; Shiga toxin inh: inactive; LmPK inhibitor: inactive; Pf growth 48h: inactive; CHX counter: inactive

Results for COc1ccc2[nH]c(=O)c(CN(Cc3nnnn3Cc3ccccc3)CC3CCCO3)cc2c1 (configuration not stated) ?
Pf growth 96h: inactive; Shiga toxin inh: inactive; LmPK inhibitor: inactive; Pf growth 48h: inconclusive; CHX counter: inactive

What do the screens show for `O=S(=O)(CCSc1nc2ccccc2s1)c1nc2ccccc2s1`?
Pf growth 96h: inactive; Shiga toxin inh: inactive; LmPK inhibitor: inactive; Pf growth 48h: 11.7µM; CHX counter: inactive

How did Cc1ccc(Nc2nc(N/N=C/c3c[nH]c4ccccc34)nc(N3CCOCC3)n2)cc1 do in these assays?
Pf growth 96h: inconclusive; Shiga toxin inh: inactive; LmPK inhibitor: inactive; Pf growth 48h: inconclusive; CHX counter: 14.7

How did Cc1ccc([N+](=O)[O-])cc1N=C(c1ccc([N+](=O)[O-])cc1)N1CCOCC1 do in these assays?
Pf growth 96h: 8.3µM; Shiga toxin inh: inactive; LmPK inhibitor: inactive; Pf growth 48h: inconclusive; CHX counter: inactive

How did CCn1c(SCCC(=O)O)nnc1-c1cccnc1 do in these assays?
Pf growth 96h: inactive; Shiga toxin inh: inactive; LmPK inhibitor: inactive; Pf growth 48h: inactive; CHX counter: inactive

Results for O=C(NC(=S)Nc1ccc(Cl)cc1)c1ccccc1 ?
Pf growth 96h: inactive; Shiga toxin inh: 71.5; LmPK inhibitor: inactive; Pf growth 48h: inactive; CHX counter: 89.3

Results for COc1ccccc1/C=C/C(=O)NCCc1ccccn1 ?
Pf growth 96h: inactive; Shiga toxin inh: 88; LmPK inhibitor: inactive; Pf growth 48h: inactive; CHX counter: 55

How did CC(=O)Nc1ccc(SC[C@H](Cc2ccccc2)N2CC[C@@H](C(C)(C)C)CCC2=O)cc1 do in these assays?
Pf growth 96h: inconclusive; Pf growth 48h: 1.85µM

Results for O=C(NC(=S)N1CCN(C/C=C/c2ccccc2)CC1)c1ccc(Cl)nc1 ?
Pf growth 96h: inconclusive; Shiga toxin inh: inactive; LmPK inhibitor: inactive; Pf growth 48h: inconclusive; CHX counter: inactive

Results for Cc1cccn2c(CNCC3(c4ccccc4)CCCC3)c(C(=O)N3CCOCC3)nc12 ?
Pf growth 96h: inactive; Shiga toxin inh: inactive; LmPK inhibitor: inactive; Pf growth 48h: inconclusive; CHX counter: inactive

How did COc1ccc(OC)c(C(C)NC(=O)c2ccc(Br)cc2)c1 (configuration not stated) do in these assays?
Pf growth 96h: inactive; Shiga toxin inh: inactive; LmPK inhibitor: inactive; Pf growth 48h: inactive; CHX counter: inactive

Results for Cc1ccccc1Oc1cc(NC(=O)CCCn2nc(C)c([N+](=O)[O-])c2C)cc([N+](=O)[O-])c1 ?
Pf growth 96h: 14.7µM; Shiga toxin inh: inactive; LmPK inhibitor: inactive; Pf growth 48h: inconclusive; CHX counter: inactive

How did CCOc1ccc(N(CCCCO)C(=S)NC(=O)c2ccc(C)c(Br)c2)cc1 do in these assays?
Pf growth 96h: inactive; Shiga toxin inh: inactive; LmPK inhibitor: inactive; Pf growth 48h: inactive; CHX counter: inactive

How did COc1ccc(-n2cc(C(=O)c3ccc4ccccc4c3O)cn2)cc1 do in these assays?
Pf growth 96h: inconclusive; Shiga toxin inh: inactive; LmPK inhibitor: inactive; Pf growth 48h: inactive; CHX counter: inactive

What do the screens show for `O=C(N/N=C/c1sc2ccccc2c1O)c1cccc2ccccc12`?
Pf growth 96h: inactive; Shiga toxin inh: inactive; LmPK inhibitor: inactive; Pf growth 48h: inconclusive; CHX counter: 25

What do the screens show for `CCN(Cc1ccncc1)C(=O)c1cc(COc2ccc(F)cc2Cl)on1`?
Pf growth 96h: inconclusive; Shiga toxin inh: inactive; LmPK inhibitor: inactive; Pf growth 48h: inconclusive; CHX counter: inactive

Results for N#C/C(C(=O)c1ccccc1)=C1/SC=C(N)N1c1ccccc1 ?
Shiga toxin inh: 122; LmPK inhibitor: inactive; Pf growth 48h: inconclusive; CHX counter: 39

What do the screens show for `CSC1=C(C#N)C2(CCCC2)C(C#N)=C(N)N1`?
Pf growth 96h: inactive; Shiga toxin inh: inactive; LmPK inhibitor: inactive; Pf growth 48h: inconclusive; CHX counter: inactive

What do the screens show for `Clc1ccc(OCc2nc(-c3ccncc3)no2)cc1`?
Pf growth 96h: 10.4µM; Shiga toxin inh: inactive; LmPK inhibitor: inactive; CHX counter: 31.0

How did CCNc1nc(NC(C)C)nc(N(C#N)CCOc2ccccc2)n1 do in these assays?
Shiga toxin inh: inactive; LmPK inhibitor: inactive; Pf growth 48h: inconclusive; CHX counter: inactive

Results for NNc1nc(-c2ccccc2)cc(-c2ccc(Br)cc2)n1 ?
Pf growth 96h: inactive; Shiga toxin inh: inactive; LmPK inhibitor: inactive; Pf growth 48h: inconclusive; CHX counter: inactive

How did C=CCc1cc(Cl)ccc1OCCCNC(C)C do in these assays?
Pf growth 96h: inactive; Shiga toxin inh: inactive; LmPK inhibitor: inactive; Pf growth 48h: inconclusive; CHX counter: inactive

Results for c1ccc(Cn2c(SCc3cn4cccnc4n3)nnc2-c2ccco2)cc1 ?
Pf growth 96h: 12µM; Shiga toxin inh: inactive; LmPK inhibitor: inactive; Pf growth 48h: inactive; CHX counter: inactive

Results for CC(=O)NCCOc1nc(N2CCCCC2)nc(N2CCCCC2)n1 ?
Pf growth 96h: inactive; Shiga toxin inh: inactive; LmPK inhibitor: inactive; Pf growth 48h: inactive; CHX counter: inactive

How did Cc1onc(-c2ccc(Cl)cc2Cl)c1-c1csc(COc2ccccc2)n1 do in these assays?
Pf growth 96h: inconclusive; Shiga toxin inh: inactive; LmPK inhibitor: inactive; Pf growth 48h: inconclusive; CHX counter: inactive

How did O=C(Nc1ccc(Cl)c(Cl)c1)Nc1cc(C(=O)NC2CC2)ccc1Cl do in these assays?
Pf growth 96h: inconclusive; Shiga toxin inh: inactive; LmPK inhibitor: inactive; Pf growth 48h: 13.1µM; CHX counter: inactive

How did NNc1nc2ccc(Cl)cc2s1 do in these assays?
Pf growth 96h: inactive; Shiga toxin inh: 83; LmPK inhibitor: inactive; Pf growth 48h: inactive; CHX counter: 42

High-throughput results from PubChem.
